# This is a sample that favours compounds with a hit; in the whole collection about 6.6% have one here.
# Mtb FBA inh – Mtb fructose-bisphosphate aldolase inhibition. P9WQA3. purified M. tuberculosis FBA, fluorescence read-out. inhibition, % at 1 µM. 2.3% of 360,000 active; in the data active means inhibition above about 27%;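 further: 0% = vehicle and 100% = reference inhibitor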
# Target sequence (P9WQA3 whole entry, looked up): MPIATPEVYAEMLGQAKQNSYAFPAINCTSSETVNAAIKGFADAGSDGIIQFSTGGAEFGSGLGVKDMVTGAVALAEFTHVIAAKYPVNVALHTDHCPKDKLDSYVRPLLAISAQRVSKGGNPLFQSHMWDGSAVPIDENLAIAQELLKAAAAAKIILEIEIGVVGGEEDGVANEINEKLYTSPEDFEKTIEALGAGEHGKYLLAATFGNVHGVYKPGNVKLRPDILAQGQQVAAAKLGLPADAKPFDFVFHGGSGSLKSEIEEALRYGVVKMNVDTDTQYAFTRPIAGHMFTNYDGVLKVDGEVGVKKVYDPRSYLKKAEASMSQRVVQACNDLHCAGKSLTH
# Anthrax LF inh2 – blocks Bacillus anthracis lethal factor protease; P15917; multiplex microsphere protease cleavage assay, LF; inhibition, % at 10 µM; 0.12% of 360,000 active; AID 588501; further: plate controls were buffer without enzyme for full effect and enzyme alone for no effect
# BoNT F protease – blocks Botulinum neurotoxin F light chain protease | 0.22% of 360,000 active | Multiplex microsphere protease cleavage assay, flow cytometry | inhibition, % at 10 µM; in the data active means inhibition above about 35%, passing the limit was not always enough; inconclusive means no clear call, values can overlap the other calls; further: plate controls were buffer without enzyme for full effect and enzyme alone for no effect
# BoNT-A LC inh2 – inhibitors of Botulinum neurotoxin A light chain protease; multiplex microsphere protease substrate cleavage, flow cytometry; 0.17% of 360,000 active; inhibition, % at 10 µM; AID 588499; further: plate controls were buffer without enzyme for full effect and enzyme alone for no effect
# GDH-TPI inh – counter-screen for M. tuberculosis FBA inhibitors: GDH-TPI coupled enzymes; GDH-TPI coupled enzyme counterscreen, NADH absorbance; inhibition, % at 4.8 µM; 1.2% of 360,000 active; AID 588335; in the data active means inhibition above about 30%;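 further: 0% = DMSO wells and 100% = wells lacking the enzyme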
# Bead autofluor – compound fluorescence in toxin protease inhibitor counterscreen; compound autofluorescence counterscreen, microsphere flow cytometry; hits give high values; fluorescence intensity (concentration not given with the values); 3.1% of 360,000 active; AID 624483; in the data active means fluorescence intensity above about 16000; inconclusive means no clear call, values can overlap the other calls
# Active calls of the source: *; ? = inconclusive; . = no result given; + = active, no number. Unless noted, no stated cut-off is given here; in the data, active means inhibition above about 30%; inconclusive means no clear call, values can overlap the other calls; inactive means below that.
SMILES,Mtb FBA inh,Anthrax LF inh2,BoNT F protease,BoNT-A LC inh2,GDH-TPI inh,Bead autofluor
CN1C[C@@H]2[C@@H]3C(=O)N(Cc4ccccc4)C(=O)[C@@H]3[C@](Cc3ccccc3)(C1=O)N2C(=O)c1ccc(Br)cc1,-1,1,1,0,-1,4287
CC(C)CN(C(=O)CSc1nn(-c2ccc(Cl)cc2)c(=S)s1)C1CCS(=O)(=O)C1 (stereo not drawn),1,0,-4,0,4,3083
CC(=O)C12CCCCC1CC1C3CC(C)C4(O)CC(=O)CCC4(C)C3CCC12C (stereo not drawn),0,10,35*,1,-8,3351
CCN(CC)c1ccc(/C=N/NC(=O)CC(C)C)cc1,19,-6,-8,0,21,4736
CCc1nc(C(N)=O)c2[nH]c(=O)n(-c3ccc(OC)cc3OC)c2n1,2,0,-3,1,-6,5778
COc1ccc(CCNC(=O)c2ccccc2NS(=O)(=O)c2c(F)cccc2F)cc1,8,5,5,-2,1,4895
N#CCN1CCC/C1=C\[N+](=O)[O-],-4,-3,0,-1,32*,10412
CCCCCn1nc(-c2ccccc2)c2nc3ccccc3nc21,0,24,17,22,10,4862
Cc1ccc(C)c(/C(O)=C2\C(=O)C(=O)N(Cc3cccnc3)C2c2cccnc2)c1 (stereo not drawn),-16,2,-6,0,37*,4838
O=C(NC1CC(=O)N(c2ccc(Cl)cc2)C1)C1CC1 (stereo not drawn),2,0,11,4,-12,4662
COc1cc(CN2C[C@@H](CO)O[C@@H](n3cnc4c(N(C)C)ncnc43)C2)cc(OC)c1OC,-3,-5,7,0,7,3245
COc1ccc(C(O)c2nc(-c3cccc(O)c3)cs2)cc1 (stereo not drawn),0,-5,-3,0,10,2819
COC(=O)[C@@]1(C(C)C)N=C(c2cc(OC)c(OC)c(OC)c2)[C@]2(O1)C(=O)Nc1ccccc12,.,3,1,0,.,5878
CC(C)c1cccc(-c2ccc3c(c2)S(=O)(=O)c2cccc(C(=O)O)c2C3=O)c1,-2,1,-2,0,31*,4152
O=C(Cc1ccc(F)cc1)N/N=C/c1ccncc1,1,-2,7,-1,4,9019
CCOC(=O)c1sc(NC(=O)CSc2nc(C)cc(C)n2)c(C#N)c1C,7,1,-1,-1,32*,10260
O=C(NCC1CCCO1)C(=O)N/N=C\c1ccc2c(c1)OCO2 (stereo not drawn),1,-5,3,1,34*,5687
CC1(C(=O)Nc2nccs2)Cc2ccccc2C(=O)O1 (stereo not drawn),-3,-1,2,0,0,10744
C=CCn1cc(C(=O)NCCCOCC)c(=O)c2cc(S(=O)(=O)N(CC)CC)ccc21,0,0,2,0,20,23558*
O=C1NCCc2c1[nH]c1ccccc21,27*,-3,11,1,-4,3581
O=C(N/N=C/C=C/c1ccc([N+](=O)[O-])cc1)C1COc2ccccc2O1 (stereo not drawn),0,0,-8,4,35*,2136
CNc1ncnc2c1ncn2[C@H]1CN(Cc2ccncc2)C[C@@H](CO)O1,-2,-10,-3,0,7,3971
CCn1c(NC(=O)c2cccs2)nc2ccccc21,1,1,-14,0,36*,5948
CN(C)S(=O)(=O)c1cccc(-c2cn3cc(Cl)ccc3n2)c1,10,-2,-1,-2,12,17034*
CCOC(=O)Nc1nc(-c2ccc(F)cc2F)cs1,-4,0,0,0,-3,2549
SMILES,Mtb FBA inh,Anthrax LF inh2,BoNT F protease,BoNT-A LC inh2,GDH-TPI inh,Bead autofluor
C=CCN1C(c2ccccc2)=CS/C1=C(\C#N)c1nnc2n1CCCCC2,-6,1,-1,0,17,5201
CC(C)C(=O)N1CCN(c2ccc(NC(=O)c3ccc4c(c3)OCCO4)cc2Cl)CC1,-2,-5,1,?,6,16164*
Cc1ccc(CNC(=O)C2CCCN(Cc3cnn(-c4ccccc4)c3-n3cccc3)C2)cc1 (stereo not drawn),1,-4,-3,?,8,21776*
CCOc1ccccc1CNC(=O)C1CCCN(c2nnc(C)c3c(C)n(-c4ccccc4)nc23)C1 (stereo not drawn),23,2,14,-8,0,19018*
c1ccc(Cn2cc(-c3ccccc3)cn2)cc1,-1,-4,0,0,7,4160
Cc1ccc(NC(=S)NNC(=O)c2c(Cl)c(C)nn2C)cc1,-1,-9,-5,-2,6,9508
Cc1c(C(=O)NC(C)CN2CCCCC2)oc2ccccc12 (stereo not drawn),4,5,-4,1,4,17372*
CCSc1nnc(NC(=O)CN2C(=O)NC3(CCCC3)C2=O)s1,0,-2,-23,-14,7,?
NC(=O)c1cc(N2C(=O)C3CC=CCC3C2=O)ccc1N1CCCCC1 (stereo not drawn),2,3,-1,1,12,23233*
CN(C)Cc1ccccc1OC(=O)N(C)C,-3,-2,32,2,-4,4639
CCc1nc(CN2CCN(c3cc(C(F)(F)F)ccn3)CC2)c(C)[nH]1,4,-2,5,1,7,5952
O=C(Oc1ccc(N(Cc2cccs2)C2=NS(=O)(=O)c3ccccc32)cc1)c1ccccc1F,0,-2,-4,1,8,22943*
COc1ccc(/C=C2\SC(=S)N(CCC(=O)N3CCCCC3)C2=O)cc1,0,2,-4,3,1,3029
COc1ccc(Cn2ccnc2)cc1Br,3,0,-5,-1,-3,23086*
O=C(NC1(C(F)(F)F)NC(=O)N(Cc2cccnc2)C1=O)c1ccc(F)cc1 (stereo not drawn),-6,-2,-3,-1,4,23016*
CC(C)NC(=S)NCc1cccs1,5,-1,4,0,4,3245
CN(C)S(=O)(=O)c1ccc(C(=O)NNC(=O)C2COc3ccccc3O2)cc1 (stereo not drawn),0,1,-6,0,11,2450
C=CCOc1ccc(NC(=O)C(=O)NCCCn2ccnc2)cc1,2,-1,7,4,-3,19499*
CC(=O)NCCn1c(SCc2cc(F)ccc2F)nc2ccccc2c1=O,-3,-6,-1,?,2,21737*
O=C(Nc1cccn(Cc2c(Cl)cccc2Cl)c1=O)c1ccccc1Cl,-1,-6,-5,?,24,21806*
CCc1c(C)sc(NC(=O)Cn2nc(C(F)(F)F)c3c2CCCC3)c1C#N,4,1,3,2,4,22610*
CN(C)C(=O)COc1ncnc2scc(-c3ccc(F)cc3)c12,2,-5,-2,0,-7,4005
